The panel holds about 83,000 compounds, 20% with a hit somewhere; the sample as a whole holds those more often.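 Results are percent growth after 48 hours of single-concentration exposure. 100 means growth as in untreated cells, lower positive values show inhibition; negative values down to -100 show cell death.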 The source made the active and inactive calls. The calls were made as follows: active = growth percent below 10; inactive = the rest.
Tests used:
Test in all cases: NCI-60 one-dose screen, 48 h (100 = growth as untreated, 0 = no growth, -100 = all killed)
Conditions in all cases: 10 µM unless noted
NCI-H23 lung = test system: NCI-H23 lung
NCI-H226 lung = test system: NCI-H226 lung
NCI-H322M lung = test system: NCI-H322M lung
HOP-62 NSCLC = test system: HOP-62 NSCLC
NCI-H460 lung = test system: NCI-H460 lung
HOP-92 NSCLC = test system: HOP-92 NSCLC
NCI-H522 lung = test system: NCI-H522 lung
A549/ATCC NSCLC = test system: A549/ATCC NSCLC
786-0 renal = test system: 786-0 renal
COLO 205 colon = test system: COLO 205 colon

Measured: growth

CCN(C(=O)CN1CCN(c2cc3c(cc2F)c(=O)c(C(=O)O)cn3CC)CC1)c1nc(-c2ccccc2)cs1
active: NCI-H23 lung 9.94% | NCI-H460 lung 5.71% | HOP-92 NSCLC -31.8% | NCI-H522 lung -15.4% | A549/ATCC NSCLC 4.66% | COLO 205 colon -51.9%
inactive: NCI-H226 lung 18.2% | NCI-H322M lung 17.7% | HOP-62 NSCLC 15.5% | 786-0 renal 14.3%

COc1nc2c(cc1S(=O)(=O)c1ccccc1)CCc1c-2cnn1-c1ccc(Cl)cc1
inactive: NCI-H23 lung 89.5% | NCI-H226 lung 92.1% | NCI-H322M lung 101% | HOP-62 NSCLC 86.5% | NCI-H460 lung 99.2% | HOP-92 NSCLC 80.3% | NCI-H522 lung 81.1% | A549/ATCC NSCLC 95.4% | 786-0 renal 79.5% | COLO 205 colon 118%

O=C(O)c1ccc2c(c1Sc1ccccc1)C(=O)c1ccccc1C2=O
inactive: NCI-H23 lung 91.1% | NCI-H226 lung 92.6% | NCI-H322M lung 82.2% | HOP-62 NSCLC 91.8% | NCI-H460 lung 100% | HOP-92 NSCLC 76.7% | NCI-H522 lung 120% | A549/ATCC NSCLC 96.8% | 786-0 renal 106% | COLO 205 colon 112%

CCCCCCCCCCNC(=O)CCl
inactive: NCI-H23 lung 47.5% | NCI-H226 lung 85.7% | NCI-H322M lung 92.8% | HOP-62 NSCLC 81.3% | NCI-H460 lung 92.9% | HOP-92 NSCLC 36.2% | NCI-H522 lung 50.4% | A549/ATCC NSCLC 93.6% | 786-0 renal 82.3% | COLO 205 colon 116%

CCOC(=O)C(CC)n1c(=O)c2cc(OC)c(OC)cc2c2cnc3[nH]ccc3c21 (centres undefined)
inactive: NCI-H23 lung 66% | NCI-H226 lung 49.4% | NCI-H322M lung 71% | HOP-62 NSCLC 73.8% | NCI-H460 lung 72.4% | HOP-92 NSCLC 42.5% | NCI-H522 lung 79.3% | A549/ATCC NSCLC 76.1% | 786-0 renal 80.9% | COLO 205 colon 86%

CN1/C(=C\C=C\C2=[N+](C)c3ccccc3C2(C)C)C(C)(C)c2ccccc21
active: NCI-H23 lung -6.67% | NCI-H226 lung 5.56% | NCI-H322M lung 8.56% | HOP-62 NSCLC 3.55% | NCI-H460 lung 0.247% | HOP-92 NSCLC -18.1% | NCI-H522 lung -41.7% | A549/ATCC NSCLC 6.73% | 786-0 renal 2.93% | COLO 205 colon -88.5%

N=c1c2ccccc2nc2n1CCCCC2
inactive: NCI-H23 lung 102% | NCI-H226 lung 102% | NCI-H322M lung 112% | HOP-62 NSCLC 105% | NCI-H460 lung 113% | HOP-92 NSCLC 133% | NCI-H522 lung 116% | A549/ATCC NSCLC 101% | 786-0 renal 119% | COLO 205 colon 104%

COC(=O)C12C3C(=O)N(c4ccc(OC)cc4)C(=O)C3C(c3cn(-c4ccccc4)nc3C)N1[C@H](c1cn(-c3ccccc3)nc1C)[C@@H]1C(=O)N(c3ccc(OC)cc3)C(=O)[C@@H]12 (some centres undefined)
inactive: NCI-H23 lung 103% | NCI-H226 lung 99.7% | NCI-H322M lung 112% | HOP-62 NSCLC 116% | NCI-H460 lung 99.8% | HOP-92 NSCLC 97.4% | NCI-H522 lung 91.2% | A549/ATCC NSCLC 100% | 786-0 renal 102% | COLO 205 colon 112%

COc1ccc(OCC(=O)Nc2ccc(-c3nc4ccccc4s3)cc2C)cc1
inactive: NCI-H23 lung 69.3% | NCI-H226 lung 51% | NCI-H322M lung 94.7% | HOP-62 NSCLC 89.5% | NCI-H460 lung 95.5% | HOP-92 NSCLC 68.4% | NCI-H522 lung 61.6% | A549/ATCC NSCLC 86.2% | 786-0 renal 88.8% | COLO 205 colon 120%

COc1ccc(/C=N\NC(=O)c2ccncc2)cc1O
inactive: NCI-H23 lung 93.8% | NCI-H226 lung 92.6% | NCI-H322M lung 99.3% | HOP-62 NSCLC 93% | NCI-H460 lung 109% | HOP-92 NSCLC 92.9% | NCI-H522 lung 81.4% | A549/ATCC NSCLC 93.7% | 786-0 renal 93.7% | COLO 205 colon 110%

C[C@H](CCC(=O)O)[C@H]1CC[C@H]2[C@@H]3CC[C@@H]4/C(=C\c5ccco5)C(=O)/C(=C\c5ccco5)C[C@]4(C)[C@H]3CC[C@]12C
inactive: NCI-H23 lung 70.4% | NCI-H226 lung 89.2% | NCI-H322M lung 95.6% | HOP-62 NSCLC 116% | NCI-H460 lung 81.9% | HOP-92 NSCLC 106% | NCI-H522 lung 37.3% | A549/ATCC NSCLC 72.1% | 786-0 renal 91% | COLO 205 colon 87.3%

O=C(C[C@@H](C(=O)NCc1cccc(C(F)(F)F)c1)N1C(=O)[C@@H](N2C(=O)OC[C@@H]2c2ccccc2)[C@H]1/C=C/c1ccccc1)NC1CCN(Cc2ccccc2)CC1
inactive: NCI-H23 lung 36.2% | NCI-H226 lung 88.6% | NCI-H322M lung 73.1% | HOP-62 NSCLC 72.7% | NCI-H460 lung 13.1% | HOP-92 NSCLC 76.7% | NCI-H522 lung 33.8% | A549/ATCC NSCLC 53.5% | 786-0 renal 76.3% | COLO 205 colon 45.7%

CS(CCCCN=C=S)=NC(=O)c1c(F)c(F)c(F)c(F)c1F (centres undefined)
inactive: NCI-H23 lung 80.6% | NCI-H226 lung 99.6% | NCI-H322M lung 85.6% | HOP-62 NSCLC 109% | NCI-H460 lung 65.5% | HOP-92 NSCLC 80.8% | NCI-H522 lung 20.6% | A549/ATCC NSCLC 79.6% | 786-0 renal 94.3% | COLO 205 colon 61.4%

O=C1C(Cl)=C(Cl)C(=O)c2c1nc1n2CCCC1
active: COLO 205 colon 5.79%
inactive: NCI-H23 lung 74.3% | NCI-H226 lung 109% | NCI-H322M lung 52.7% | HOP-62 NSCLC 97.1% | NCI-H460 lung 39.9% | HOP-92 NSCLC 102% | NCI-H522 lung 85.2% | A549/ATCC NSCLC 98.4% | 786-0 renal 94.7%

CNCCCn1c2c(c3ccc([N+](=O)[O-])cc3c1=O)C(=O)c1cc(OC)cnc1-2
active: NCI-H23 lung -55.4% | NCI-H226 lung -81.5% | NCI-H322M lung -5.51% | HOP-62 NSCLC -33.4% | NCI-H460 lung -70.4% | HOP-92 NSCLC -7.43% | NCI-H522 lung -29% | A549/ATCC NSCLC -82% | 786-0 renal -78.5% | COLO 205 colon -13.2%

Nc1cccc(-c2nc3sccn3c2-c2ccnc(NCCCNS(=O)(=O)c3ccc(C(F)(F)F)cc3)n2)c1
inactive: NCI-H322M lung 19.4% | HOP-62 NSCLC 19.5% | HOP-92 NSCLC 71.4% | A549/ATCC NSCLC 12.8% | 786-0 renal 23.6%
active: NCI-H23 lung 4.88% | NCI-H226 lung 2.96% | NCI-H460 lung 2.98% | NCI-H522 lung 8.73% | COLO 205 colon 6.24%

CCN(CC)Cc1cc(Nc2c3ccccc3nc3cc(Cl)ccc23)ccc1O
active: NCI-H23 lung -82.6% | NCI-H226 lung -47.5% | NCI-H322M lung -40.9% | HOP-62 NSCLC -65.2% | NCI-H460 lung -73.6% | HOP-92 NSCLC -33.1% | NCI-H522 lung -80.8% | A549/ATCC NSCLC -37.6% | 786-0 renal -55.1% | COLO 205 colon -100%

COc1ccc(-c2cc(-c3cccnc3)nc3sc4c(=O)n(-c5ccc(C)cc5)nnc4c23)cc1OC
inactive: NCI-H23 lung 98% | NCI-H226 lung 93% | NCI-H322M lung 97.6% | HOP-62 NSCLC 95.5% | NCI-H460 lung 100% | HOP-92 NSCLC 74.4% | NCI-H522 lung 101% | A549/ATCC NSCLC 102% | COLO 205 colon 102%

C=C1CC2(OC1=O)C(=O)N(CCCCCCCN1C(=O)C3(CC(=C)C(=O)O3)c3ccccc31)c1ccccc12 (centres undefined)
active: HOP-92 NSCLC -1.35% | NCI-H522 lung -48.1%
inactive: NCI-H23 lung 52.6% | NCI-H226 lung 63% | NCI-H322M lung 87% | HOP-62 NSCLC 117% | NCI-H460 lung 38% | A549/ATCC NSCLC 83.7% | 786-0 renal 46.7% | COLO 205 colon 12.8%

CCN(CC)CCCC(C)N/C(=C1\C(=O)NC(=O)\C1=C(/NC(C)CCCN(CC)CC)c1cccc(OC)c1)c1cccc(OC)c1 (centres undefined)
active: NCI-H23 lung -22% | NCI-H226 lung -21.3% | NCI-H322M lung -49.6% | HOP-62 NSCLC -6.86% | NCI-H460 lung -38.1% | HOP-92 NSCLC -1.22% | NCI-H522 lung -74.9% | A549/ATCC NSCLC -52.9% | 786-0 renal 9.02% | COLO 205 colon -62.9%

COc1cc(OC)c(/C=C/c2cc[n+](C)c3ccccc23)c(OC)c1
active: NCI-H322M lung 6.52% | NCI-H460 lung 4.59% | HOP-92 NSCLC -10.8% | NCI-H522 lung -35.3% | A549/ATCC NSCLC 8.24% | COLO 205 colon -83.9%
inactive: NCI-H23 lung 17.3% | NCI-H226 lung 23.1% | HOP-62 NSCLC 17.1% | 786-0 renal 26.1%

CC1CN(C(C)C)C(=S)N(c2ccccc2)C1=O (centres undefined)
inactive: NCI-H23 lung 94.6% | NCI-H226 lung 106% | NCI-H322M lung 101% | HOP-62 NSCLC 85.7% | NCI-H460 lung 105% | HOP-92 NSCLC 107% | NCI-H522 lung 87% | A549/ATCC NSCLC 101% | 786-0 renal 96.2% | COLO 205 colon 157%

— PubChem BioAssay (NCI)
